Experimental data: the supplement of paper PMC10981050
Where “and” joins values, the source holds several entries; their conditions need not be identical. Identical values can stand only once.

Key:
Experiment in all cases: cell viability relative to vehicle control; higher = less cytotoxic
Details in all cases: 10 µM
K562 = tested on: K562
Procedure, shortened: (§1)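 After removal of identity-inconsistent compounds, the Selleck bioactive, kinase and epigenetic probe libraries were screened on CRISPR-edited mutant clones and isogenic wild-type clones of four leukaemia lines. Plates were 384-well, each well holding 2000 cells in 50 µL medium and receiving a single 10 µM acoustically dispensed dose. CellTiter-Glo luminescence was read 48 h later, after the supernatant was taken off. Genedata Screener was used to express viability as percent of the on-plate vehicle control.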

MARIMO = tested on: MARIMO
Procedure, shortened: as §1

MOLM14 = tested on: MOLM14
Procedure, shortened: as §1

OCI-AML2 = tested on: OCI-AML2
Procedure, shortened: as §1

SMILES	cell viability (K562; SRSF2 genotype: SRSF2 P95H/wt)	cell viability (K562; SRSF2 genotype: SRSF2 wt/wt) [%]	cell viability (MARIMO; SRSF2 genotype: SRSF2 P95H/wt) [%]	cell viability (MARIMO; SRSF2 genotype: SRSF2 wt/wt) [%]	cell viability (MOLM14; SRSF2 genotype: SRSF2 P95H/wt) [%]	cell viability (MOLM14; SRSF2 genotype: SRSF2 wt/wt) [%]	cell viability (OCI-AML2; SRSF2 genotype: P95H/wt) [%]	cell viability (OCI-AML2; SRSF2 genotype: wt/wt) [%]
CCOC(=O)CC(=O)N1CCSC1COc1ccccc1OC (centres undefined) [Moguisteine]	99.2% and 102%	97.3	98.3	108	100	105	105	92
Cn1nnc2c(C(N)=O)ncn2c1=O [Temozolomide]	99.9% and 108%	101	94.5	94.2	86	99.2	94.9	96.6
N#Cc1ccc([C@H]2CCc3cncn32)c(F)c1	103% and 100%	88.2	100	113	99.5	101	95.9	94.6
